Measurements: article PMC5540273 (PLoS ONE, 2017)

tested on: MAP3K3; settings: concentration: 1 μM, replicates: in singlicate; n = 1
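Further: KINOMEscan kinase panel screen.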

Row | SMILES | %Inh
1 | CNc1nccc(-c2c(-c3ccc(F)cc3)ncn2C2CCN(C)CC2)n1 [SB-222903] | 0%
2 | CCn1c(-c2ccncc2)nc2cnccc21 [SB-735216] | 10%
3 | Clc1cc(Nc2ncnc3cc[nH]c23)ccc1OCc1ccccn1 | 27%
4 | CN1CCC(n2cnc(-c3ccc(F)cc3)c2-c2ccnc(NC3CCNCC3)n2)CC1 [SB-229482] | 0%
5 | Fc1ccc(-c2ncn(CCCNCc3ccccc3)c2-c2ccncc2)cc1 | 16%
6 | Cc1ccc(NC(=O)c2cccc(C#N)c2)cc1-c1ccc(C(=O)Nc2ccncc2)cc1 [GSK1398463] | 0%
7 | O=C(c1ccc(-c2cc(-c3c[nH]nc3-c3ccccn3)ccn2)cc1)N1CCCC1 [GW792479] | 11%
8 | Cl.c1ccc(Cn2ccc3cc(Nc4ncnc5ccccc45)ccc32)cc1 [GW275568] | 0%
9 | CS(=O)(=O)CCNCc1ccc(-c2ccc3ncnc(Nc4ccc(OCc5ccccc5)c(Cl)c4)c3c2)o1.Cl [GW574783] | 0%
10 | CCC(CC)(CC)n1cnc2c(N)ncnc21 [SKF-97620] | 0%
11 | CC(C)(C)OC(=O)NC1CCCN(c2cc(-c3ccc4c(N)n[nH]c4c3)nc(N)n2)C1 (stereo not drawn) [GSK2286096] | 0%
12 | O=C(Nc1ccccc1F)NC1CCN(c2ccnc(Nc3ccc(F)cc3)n2)C1 (stereo not drawn) [GSK1379722] | 0%
13 | Cl.c1ccc(Cn2ncc3cc(Nc4ncnc5ccccc45)ccc32)cc1 [GW273749] | 0%
14 | CC(=O)Nc1n[nH]c2ncc(-c3ccccc3)cc12 [SB-548492] | 37%
15 | Cc1cc(N2CCC(NS(=O)(=O)c3ccc(F)cc3)CC2)nc(Nc2cccc(C#N)c2)n1.O=C(O)C(F)(F)F [GSK1653537] | 0%
16 | N#Cc1ccc(Oc2ccc(Nc3ncnc4cc[nH]c34)cc2Cl)cc1 | 27%
17 | CCc1nc(-c2cccc(N(C)S(=O)(=O)c3ccccc3)c2)c(-c2ccnc(Nc3ccc(N4CCN(C(C)=O)CC4)nc3)n2)s1 [GSK1645895] | 0%
18 | CNc1nccc(-c2c(-c3ccc(F)cc3)ncn2CCCN2CCOCC2)n1 [SB-222516] | 0%

Row | SMILES | %Inh
19 | Cc1ccc(C)c(NC(=O)NCCNc2ccnc(Nc3ccc(F)cc3)n2)c1 [GSK1379878] | 0%
20 | Cc1cccc(-c2nc(Nc3ccc4[nH]nnc4c3)c3ccccc3n2)n1 [GW867587] | 0%
21 | COc1ccc(Nc2nccc(N3CCC(NC(=O)c4cccc(NC(C)=O)c4)C3)n2)cc1 (stereo not drawn) [GSK1379732] | 0%
22 | CSc1ccc(NC2=C(c3ccccc3Cl)C(=O)NC2=O)cc1 [SB-342411] | 0%
23 | C[C@@H]1CCN(C(=O)CO)C[C@@H]1N(C)c1ncnc2[nH]ccc12 | 7%
24 | CSc1nn2c(=O)cc(N3CCOCC3)nc2n1Cc1cccc(Cl)c1Cl [GSK2347225] | 0%
25 | COc1ccc(-c2oc3ncnc(N)c3c2-c2ccc(OC)cc2)cc1 [SB-589132] | 0%
26 | COc1ccc(NC(=O)c2ccc(-c3cc(-c4nnc(C)o4)ccc3C)cc2)cc1 [GW595885] | 0%
27 | COC(=O)c1c(-c2ccccc2)c2cc(Cl)ccc2c(=O)n1Cc1ccc(S(C)(=O)=O)cc1 | 26%
28 | CS(=O)(=O)CCNCc1nc(-c2ccc3ncnc(Nc4ccc(OCc5cccc(F)c5)c(Cl)c4)c3c2)cs1.Cl [GW583340] | 0%
29 | Cc1ccc(O)cc1Nc1cc(C(F)(F)F)nc2ccc(-c3ccncc3)cc12 [GW630823] | 0%
30 | Nc1nc(-c2ccc3c(N)n[nH]c3c2)cc(N2CCC[C@@H](C(=O)Nc3ccccc3)C2)n1.O=C(O)C(F)(F)F.O=C(O)C(F)(F)F [GSK2288359] | 0%
31 | CN1c2ccc(-c3ccc(C(=O)NCCO)cc3)cc2-c2[nH]ncc2S1(=O)=O | 40%
32 | Oc1ccc2ncnc(Nc3ccc(OCc4ccccc4)cc3)c2c1 [GI262866] | 0%
33 | Nc1nc(-c2ccccn2)c(-c2ccnc3ccccc23)s1 [GW548057] | 0%
34 | FC(F)(F)c1ccc(-c2cc(-c3c[nH]nc3-c3ccccn3)ccn2)cc1 [GW599550] | 0%
35 | Cn1cc(-c2ccc3c(c2)CCN3C(=O)Cc2cccc(C(F)(F)F)c2)c2c(N)ncnc21 [GSK2606414] | 0%
36 | NC(=O)c1sc(-n2cnc3ccccc32)cc1OCc1ccccc1F [GSK1024306] | 0%
